# Many of the other results were omitted from the sample, so hits are more common in it than they were.
# RE007 growth inh: less growth of the S. pombe RE007 Vpr strain; 360,000 tested, 0.21% active; Potency, µM (top dose mostly 92.2 µM), for the others: at the top dose activity change, negative = less growth, most hits filed as inhibitors; S. pombe RE007 Vpr strain, BacTiter-Glo ATP luminescence, 24 h; active = well fitted falling curve with a large enough effect; inconclusive = small, poorly fitted or top-dose-only effect; inactive = no such curve, though single readings can be large or run the other way; note: potency is the fitted concentration of half-maximal effect; % is set by controls: 0 for no effect and ±100 for the full control effect; nearly all actives have a fitted effect of over 50% in size
#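 Fission yeast RE007 carrying one integrated HIV-1 vpr copy, seeded at OD 0.01 in PMG+AL medium with 23 nL pinned compound. Grown 24 h at 30 degrees; viability read by BacTiter-Glo luminescence after 5 min.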
# Cycloheximide cs: counter-screen hit for Shiga toxin inhibitors, cycloheximide; AID 2314; 300,000 tested, 12% active; cell reporter, cycloheximide protein synthesis inhibition counterscreen; max response, %; in the data active = max response mostly above about 13%, no sharp cut-off; inactive = mostly below about 14%; note: read at 38.3 µM for the half of the compounds with a filed dose; 0% is about no effect
# Giardia FBPA inh-1: Giardia lamblia aldolase inhibition; AID 2451; A8B2U2; Potency, µM (top dose mostly 59.6 µM), for inactives: at the top dose activity, negative = inhibition, actives largely listed as inhibitors; 290,000 tested, 0.71% active; purified Giardia FBPA; note: potency is the fitted concentration of half-maximal effect; % is set by controls: 0 for no effect and ±100 for the full control effect; nearly all actives have a fitted effect of over 55% in size
# Target sequence (A8B2U2 whole entry, looked up): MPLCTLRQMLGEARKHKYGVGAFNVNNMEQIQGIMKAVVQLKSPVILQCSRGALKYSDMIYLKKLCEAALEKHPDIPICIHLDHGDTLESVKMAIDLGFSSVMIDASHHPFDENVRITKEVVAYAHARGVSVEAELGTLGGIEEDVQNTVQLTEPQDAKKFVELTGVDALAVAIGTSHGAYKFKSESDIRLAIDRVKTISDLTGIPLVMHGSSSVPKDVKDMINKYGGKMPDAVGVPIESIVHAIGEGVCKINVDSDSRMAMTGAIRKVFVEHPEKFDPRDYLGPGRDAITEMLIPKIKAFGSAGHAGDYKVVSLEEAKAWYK
#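 40 nM FBPA preincubated 10 min at RT with compound (up to 57.5 uM final), then substrate plus GAPDH/TPI/NAD/arsenate coupling and diaphorase/resazurin added. Fluorescence read after 20 min at RT, 525/598 nm.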
# LmPK inhibitor: LmPK (Leishmania mexicana) enzyme inhibition; Q27686; purified LmPK, Kinase-Glo ATP luminescence, 1 h; Potency, µM (doses to about 57.5 µM), for the others: at the highest dose activity change, negative = inhibition, most hits filed as inhibitors; 290,000 tested, 0.37% active; note: potency is the fitted concentration of half-maximal effect; % is set by controls: 0 for no effect and ±100 for the full control effect
#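 0.1 nM LmPK, 0.5 mM PEP, 0.1 mM ADP; 50 mM imidazole pH 7.2, 7 mM MgCl2, 50 mM KCl; 1 h RT. Kinase-Glo luminescence readout, normalized to no-enzyme (full inhibition) and uninhibited wells.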
# TbPYK inhibitor: blocks Trypanosoma brucei pyruvate kinase; 410,000 tested, 0.12% active; Potency, µM (titrated, usually from 76.8 µM), inactives show top-dose activity, negative = inhibition, usual class: inhibitors; TbPYK enzyme, Kinase-Glo Plus ATP luminescence, 45 min; Q57TT1; note: potency is the fitted concentration of half-maximal effect; % is set by controls: 0 for no effect and ±100 for the full control effect; nearly all actives have a fitted effect of over 50% in size
#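 Luminescent Kinase-Glo Plus end-point after 45 min room-temperature reaction of T. brucei pyruvate kinase started with 130 uM ADP (final). Buffer TEA 50 mM pH 7.2 with KCl, MgCl2, BSA, Tween-20; titration-based qHTS with fitted concentration-effect curves.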
# Shiga toxin inh: Shiga toxin inhibition. Vero cells, Shiga toxin protein synthesis inhibition reporter. inhibition, % at 38.7 µM. 290,000 tested, 9.2% active; in the data active = inhibition mostly above about 28%, no sharp cut-off; inactive = mostly below about 43%; note: 0% is about no effect
# Giardia growth: blocks growth of Giardia lamblia trophozoites; Potency, µM (top dose mostly 57.5 µM), inactives show top-dose activity change, negative = inhibition, most hits filed as inhibitors; Giardia lamblia trophozoite growth inhibition; AID 2785; 1,500 tested, 5% active; shares compounds with Giardia FBPA inh-1;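 note: potency is the fitted concentration of half-maximal effect; trophozoites exposed to compound for 48 h at 37 °C; % is set by controls: 0 for no effect and ±100 for the full control effect; nearly all actives have a fitted effect of over 70% in size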
# Mammal cell tox: counter-screen for Giardia aldolase inhibitors: mammalian cell toxicity. shares compounds with Giardia FBPA inh-1. mammalian cell viability counter-screen, qHTS. Potency, µM (doses to about 57.5 µM), inactives show top-dose viability change, negative = toxicity, usual class: inhibitors. 1,500 tested, 4% active. AID 2786;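 note: Chinese hamster ovary cells used as mammalian cytotoxicity surrogate; viability measured as cellular ATP by luminescence; potency is the fitted concentration of half-maximal effect; compound exposure lasted 48 h before reading; % is set by controls: 0 for no effect and ±100 for the full control effect; nearly all actives have a fitted effect of over 60% in size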
# Giardia FBPA inh-2: confirmation of Giardia fructose-bisphosphate aldolase inhibitors; Potency, µM (doses to about 57.5 µM), for the others: at the highest dose activity change, negative = inhibition, hits mostly inhibitors; shares compounds with Giardia FBPA inh-1; 1,500 tested, 5% active; purified Giardia aldolase enzyme activity, qHTS; note: potency is the fitted concentration of half-maximal effect; % is set by controls: 0 for no effect and ±100 for the full control effect; nearly all actives have a fitted effect of over 45% in size
# Rabbit aldolase: blocks rabbit muscle aldolase in Giardia aldolase selectivity test; shares compounds with Giardia FBPA inh-1; Rabbit muscle FBPA enzyme inhibition, selectivity counter-screen; Potency, µM (titrated, usually from 57.5 µM), without a hit: at the highest dose activity, negative = inhibition, usual class: inhibitors; 1,500 tested, 4% active; note: potency is the fitted concentration of half-maximal effect; % is set by controls: 0 for no effect and ±100 for the full control effect; nearly all actives have a fitted effect of over 60% in size
# GAPDH counter: counter-screen for Giardia aldolase inhibitors: GAPDH coupling enzyme. shares compounds with Giardia FBPA inh-1. GAPDH coupling enzyme counterscreen, biochemical, qHTS. Potency, µM (series often up to 57.5 µM), inactives show at the top dose activity change, negative = inhibition, usual class: inhibitors. 1,500 tested, 6% active. AID 2795; note: potency is the fitted concentration of half-maximal effect; % is set by controls: 0 for no effect and ±100 for the full control effect; nearly all actives have a fitted effect of over 55% in size
# Numbers without * were called inactive; i = inactive; ? = inconclusive; . = no result given; [ ] = another dose, or the depositor's remark. Unless noted, calls come from the whole dose curve; as a rule, active = well fitted curve in the direction sought with a large enough effect; inconclusive = small, poorly fitted or top-dose-only effect, or another doubt; inactive = no such curve, though single readings can be large; an effect the other way counts as inactive or inconclusive.
SMILES,RE007 growth inh,Cycloheximide cs,Giardia FBPA inh-1,LmPK inhibitor,TbPYK inhibitor,Shiga toxin inh,Giardia growth,Mammal cell tox,Giardia FBPA inh-2,Rabbit aldolase,GAPDH counter
COc1cc(/C=C2\SC(c3ccccc3)=NC2=O)cc(Cl)c1O,-3%,1,5.6µM*,?,?,-13,54%,5%,-26%,-26%,2%
COC(=O)Nc1sc2c(c1C(N)=O)CCC(C)C2 (stereo not given),9%,-2,8.9µM*,0%,-22%,-3,-14%[38.3 µM],8%,?,?,?
CCNC(=S)NS(=O)(=O)c1ccc(C)cc1,7%,-1,3.5µM*,0%,-5%,-12,17%[38.3 µM],-3%,7%,12%,-1%
COc1ccc([C@]23Cc4cc(OC)c(OC)cc4C(O2)c2c(cc(C)oc2=O)O3)cc1,.,1,-4%[12.9 µM],1%[11.5 µM],.,i,.,.,.,.,.
C=CCNCCCOc1ccc(Cl)cc1C(C)(C)C,19%,-3,18µM*,-1%,21%,-7,7%,-25%,-15%,-14%,-16%
O=C(CCC1N=C2c3ccccc3N=C(SCc3cccc(F)c3)N2C1=O)NCCc1ccccc1 (stereo not given),.,.,.,.,-4%,.,.,.,.,.,.
CCCCCOc1ccc(C2NC(=O)NC2=O)cc1 (stereo not given),16%,6,0%,3%,13%,-35,.,.,.,.,.
Cc1nnc(SCC2=C(C(=O)O)N3C(=O)C(NC(=O)Cn4nc(C(F)F)cc4C)C3SC2)s1 (stereo not given),8%,-3,14µM*,-1%,-4%,0,7%[10.4 µM],7%,-6%,1%,-1%
Cc1ccc(NC(=S)Nn2cnnc2)cc1,-21%,0,16µM*,1%,-18%,2,?,7%,4%,7%,18%
O=C(Nc1ncn[nH]1)c1ccccc1O,-4%,0,20µM*,-2%,-1%,1,?,-3%,-12%,-3%,8%
Cc1ccc(-n2c3c(c(=O)[nH]c2=O)C(NC(=O)C(C)(C)C)(C(F)(F)F)C(=O)N3)cc1 (stereo not given),.,.,.,.,1%,.,.,.,.,.,.
O=C1C(SCCO)=C(SCCO)C(=O)c2ccccc21,-16%,.,0.89µM*,.,4µM*,.,?,11µM*,6.3µM*,?,4µM*
C=C(C(=O)O)[C@@H]1CC[C@@]2(C)CCC[C@](C)(O)[C@@H]2C1,.,.,5%,.,.,.,.,.,.,.,.
N[C@@H](CSS(=O)(=O)O)C(=O)O,.,.,?,.,.,.,-11%[38.3 µM],9%,22µM*,14µM*,22µM*
Oc1cccc2nc3ccccc3nc12,?,21*,18µM*,-2%,0%,44,-2%[10.4 µM],-10%,?,-21%,?
Cc1ccc2occ(-c3cc(-c4ccc(Cl)cc4)nc4c3COc3ccccc3-4)c(=O)c2c1,.,.,.,.,-6%,.,.,.,.,.,.
Cc1ccc(-n2c(C)nn(CC3CC3)c2=O)cc1,-7%,1,1%,-2%,-11%,-8,.,.,.,.,.
O=C(Oc1ccc[nH]c1=O)c1cccc(Cl)c1,.,-1,-18%,4%,2%,-10,15%[38.3 µM],10%,0.52µM*,?,33µM*
CCC(=O)Nc1cccc(C(=O)Nc2nccs2)c1,-6%,14,-1%,2%,-5%,23,.,.,.,.,.

# From PubChem
